Data from PubChem BioAssay AID2685 (National Center for Advancing Translational Sciences (NCATS), 2010).
Among all 320,000 compounds or so, about 2,100 (0.66%) were called active. Inconclusive results (about 53%) are left out. Calls come from the whole dose curve; as a rule, active = well fitted inhibition curve with a large enough effect in the signal ratio, with a control signal flat (not every such curve was filed as active); inconclusive = small, poorly fitted or top-dose-only effect, or effect the other way, or a change in a side signal; inactive = flat fitted curve, though single readings scatter; the % refers to the signal ratio. The list comes from a sample in which actives are over-represented; it also holds similar structures and randomly drawn compounds.

assay: qHTS Assay for Lipid Storage Modulators in Drosophila S3 Cells; conditions: BODIPY lipid droplet fluorescence, 18-24 h, cells fed with added oleic acid; cell number change: measured here: cell count max response; series mostly up to 46.1 µM; lipid storage change, negative = inhibition: at the top concentration;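 for cell number change: cells counted by Cell Tracker Red CMTPX staining in the red channel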; for lipid storage change, negative = inhibition: % is set by controls: 0 for no effect and ±100 for the full control effect
From the text: NIH Molecular Libraries Probe Production Centers Network [MLPCN] NIH Chemical Genomics Center [NCGC] MLPCN Grant: 1 R03 MH085686-01 Assay Submitter (PI): Beller, Mathias; Max-Planck-Institut fur Biophysikalische Chemie NCGC Assay Overview: Storing lipids as a reservoir for energy or the anabolism of elementary metabolites is a common feature of probably all cells and is conserved from bacteria to humans. The universal cellular lipid storage organelle is the so-called lipid storage droplet (LD). Although ubiquitous, LDs share a simple structure composed of a hydrophobic core that harbors the storage lipids, which is shielded by a droplet-specific phospholipid monolayer to which proteins are attached. The current model of LD biogenesis involves an incorporation of the lipid core into the membrane leaflets of the endoplasmic reticulum (ER) followed by a subsequent budding-like maturation of a LD, which ultimately pinches off. Once released, LD volume can increase by localized lipogenesis or fusion of existing droplet. Storage lipids are re-mobilized enzymatically by lipase activity. Lipase regulation in the adipocyte is heavily studied and involves multiple components including catecholamine signaling, the LD-associated proteins Perilipin and comparative gene identification (CGI-58) and at least two lipases named hormone sensitive lipase (HSL) and adipocyte triglyceride lipase (ATGL). LD regulation outside of the adipocyte is poorly understood and only few components are known. However, there is an urgent need to learn more about ectopic fat depots as mislocalized storage of lipids, for example in the liver or muscle, is an eminent health problem associated with insulin resistance or the metabolic syndrome. We developed a laser-scanning cytometer assay to enable 1,536-well screening and combined the results of the small molecules screen with an RNAi database based on lipid storage.
Triacsin C (Sigma-Aldrich T-4540), an inhibitor of long-chain fatty acyl CoA synthetase that blocks synthesis of triglycerides, was used as a positive control for lipid under-storage. A total of 23 nL of compound solution of different concentrations were transferred to the assay plates using a Kalypsys pin tool equipped with a 1,536-pin array containing 10-nL slotted pins (FP1S10, 0.457-mm diameter, 50.8 mm long; V&P Scientific). One microliter of oleic acid (400 uM) was added, and the plate was lidded with stainless steel rubber gasket lined lids containing pinholes. […] Fluorescence was detected by excitation of the fluorophores with a 488-nm laser on an Acumen Explorer (TTP Lab Tech). The total intensity in channel 2 (500-530 nm) reflected lipid droplet accumulation. Cells were detected using channel 3 (575-640 nm) with 5-um width and 100-um depth filters. The ratio of the number of objects in PMT channel 2 over the number of objects in PMT channel 3 was also calculated. Percent activity was computed relative to an internal control (100% inhibited lipid droplet deposition due to the presence of 20 uM Triacsin C), which was added to 32 wells/plate.
Potency is the fitted concentration of half-maximal effect.

SMILES | lipid storage change, negative = inhibition | cell number change | Potency | outcome
CC(=O)N(C1=NCCCS1)c1ccc(F)cc1 | – | -2.11% | 16.4 µM (active) | –
Cn1c(O)c(/C=C2\C=c3ccccc3=NC2=O)c(=O)n(C)c1=O | 9.12% (inactive) | 5.41% | – | –
CC(=O)O[C@@H]1[C@H]2CC[C@@H]3[C@]1(C[C@@H](OC(C)=O)[C@@]1(O)C([C@@H]4O[C@@H]4C1(C)C)[C@]3(C)O)C[C@@]2(C)O (some centres not stated) | -9.14% (inactive) | -2.47% | – | –
O=C(Nc1ccccc1OC(=O)N1CCCCC1)N1CCCCC1 | 2.68% (inactive) | 3.87% | – | –
Cn1c(O)c(C=NC2CCCCC2)c(=O)[nH]c1=S | 4.55% (inactive) | 4.27% | – | –
Cn1c(O)c(C=NC2CCN(Cc3ccccc3)CC2)c(=O)[nH]c1=O | -10% (inactive) | -0.367% | – | –
O=C1NC(=O)N(Cc2cccs2)C(=O)/C1=C/c1ccc(N2CCOCC2)cc1 | -2.73% (inactive) | -3.62% | – | –
CCC(C)n1c(O)c(C=NCCN2CCOCC2)c(=O)[nH]c1=S (configuration not stated) | -7.01% (inactive) | 0.504% | – | –
O=C(Nc1ccc(Cl)cc1C(=O)c1ccccc1)c1ccco1 | 1.66% (inactive) | 16.6% | – | –
O=C(Nc1ccc(Cl)c(Cl)c1)c1ccco1 | – | 4.2% | 14.6 µM (active) | –
CN1CCc2c([nH]c3ccccc23)C1 | -12% (inactive) | -7.02% | – | –
COC(=O)C1=C(c2ccccc2OCc2ccccc2)C[C@@H]2CC[C@H]1N2C(=O)NCc1ccc(OC)cc1 | -5.69% (inactive) | -4.45% | – | –
CCCCn1c(O)c(C(C)=NCCCN(CC)CC)c(=O)[nH]c1=O | – | -0.0737% | 23.1 µM (active) | –
CCCCCCN=C(C)c1c(O)n(CCCC)c(=O)[nH]c1=O | 13.5% (inactive) | 0.489% | – | –
O=C1NC(=S)NC(=O)C1=Cc1cccn1-c1ccc(O)cc1 | – | -0.957% | – | inactive
Cc1cc(O)c(CN2CC=C(c3ccccc3)CC2)cc1C(C)C | – | – | 18.4 µM (active) | –
CCOP(=O)(OCC)C(NC(=O)c1ccccc1)=C(Cl)Cl | 0.618% (inactive) | 12% | – | –
Cc1ccsc1C(=O)C1CCCN(CCO)C1 (configuration not stated) | 15.5% (inactive) | -5.68% | – | –
CCCCCn1c(=O)c(C(=O)Nc2ncccc2C)c(O)c2ccccc21 | 20.1% (inactive) | -11.8% | – | –
Cc1nc2ccccc2c(=O)n1-c1ccc(Cl)c(Cl)c1 | 5.88% (inactive) | 8.67% | – | –
CC(C)N1CCC2(CC1)NC(CO)(CO)CO2 | 10.4% (inactive) | 2.89% | – | –
Cc1ccc(C(=O)N/C(=C\Cl)P(=O)(c2ccccc2)c2ccccc2)cc1 | -14.3% (inactive) | 0.754% | – | –
Cc1cc(OCC(=O)NCC(O)c2ccccc2)c2c3c(c(=O)oc2c1)CCC3 (configuration not stated) | – | -16.3% | 20.6 µM (active) | –
CS(=O)(=O)NCc1nnc2n1-c1ccc(Cl)cc1C(c1ccccc1)=NC2 | 4.56% (inactive) | 13.6% | – | –
CN(C)C(=O)Oc1cccc(NC(=O)c2ccccc2C(F)(F)F)c1 | -14.6% (inactive) | -0.228% | – | –

SMILES | lipid storage change, negative = inhibition | cell number change | Potency | outcome
COc1ccc(C(=O)C2CCCN(CCO)C2)c(C)c1 (configuration not stated) | – | -6.32% | 0.82 µM (active) | –
COc1ccc(C(=O)C2CCCN(Cc3ccc(C)s3)C2)c(OC)c1 (configuration not stated) | -12.3% (inactive) | -6.83% | – | –
CN1C(=O)/C(=C/c2cccn2-c2ccc3ccccc3c2)C(=O)NC1=S | – | -19% | 3.26 µM (active) | –
Cc1cc(/C=C2\C(=O)NC(=O)N(c3ccccc3)C2=O)c(C)n1-c1ccc(C(=O)O)c(Cl)c1 | 14.6% (inactive) | -8.5% | – | –
COC(=O)C1=C(c2ccc(-c3ccccc3)c(F)c2)C[C@@H]2CC[C@H]1N2C(=O)NC1Cc2ccccc2C1 | – | -24.5% | 7.31 µM (active) | –
CCOC(=O)c1ccc(N=C(c2ccccc2)c2c(O)n(C)c(=O)n(C)c2=O)cc1 | -0.0351% (inactive) | 1.32% | – | –
O=C1Nc2ccc(Br)cc2C(c2ccccc2)=NC1O (configuration not stated) | -3.23% (inactive) | 22.1% | – | –
NC(=O)C1CCN(/C=C2\C(=O)NC(=O)N(Cc3ccco3)C2=O)CC1 | -3.16% (inactive) | 6.38% | – | –
COc1cc(/C=C2\C(=O)NC(=O)N(c3ccc(C)cc3)C2=O)cc(OC)c1O | -2.05% (inactive) | 15% | – | –
CCC(=NCCO)c1c(O)n(-c2ccccc2)c(=O)[nH]c1=O | – | -16.7% | 20.6 µM (active) | –
O=C1N(c2ccccc2)C(c2cccnc2)N2CCCN12 (configuration not stated) | -3.46% (inactive) | -11.1% | – | –
COC(=O)C1=C(c2ccc3ccccc3c2)C[C@@H]2CC[C@H]1N2C(=O)NC1Cc2ccccc2C1 | 11.9% (inactive) | -10.8% | – | –
CCCCOc1ccc(CC2C(=O)N(C)C(=O)N(C)C2=O)cc1 | 13.1% (inactive) | -19.6% | – | –
O=C(COc1ccccc1Cl)N1CCCC(N2CCN(c3ccc(F)cc3)CC2)C1 (configuration not stated) | – | -2.12% | – | inactive
COc1ccc(-n2c(O)c(C(C)=NCCN3CCNCC3)c(=O)[nH]c2=O)cc1 | -10.9% (inactive) | -2.05% | – | –
O=P(O)(O)COc1ccccc1P(=O)(c1ccccc1)c1ccccc1 | – | – | 16.4 µM (active) | –
C/C(=N\NC(=S)Nc1ccccc1)c1c(O)n(C)c(=O)n(C)c1=O | – | – | – | inactive
COc1cc(C=C2C(=O)NC(=O)NC2=O)cc(OC)c1OC | 7.23% (inactive) | 8.46% | – | –
COC(=O)C1=C(c2ccccc2OCc2ccccc2)C[C@@H]2CC[C@H]1N2C(=O)NCc1ccc(N(C)C)cc1 | – | -7.57% | 23.1 µM (active) | –
CCOC(=O)N(C)c1ccc(C(O)(C(=O)OC)C(F)(F)F)cc1 (configuration not stated) | 11.7% (inactive) | 10.8% | – | –
Cc1ccc2c(CN3CC=C(c4ccccc4)CC3)cc(=O)oc2c1C | 10% (inactive) | 0.524% | – | –
COC(=O)C1=C(c2ccc(-c3ccccc3)c(F)c2)C[C@@H]2CC[C@H]1N2C(=O)NCCOc1ccccc1Cl | – | -24.1% | 14.6 µM (active) | –
COc1ccc(C)cc1NC(=O)c1c(C)nn(Cc2ccccc2)c1Cl | -6.79% (inactive) | -8.13% | – | –
COC(=O)C1=C(c2ccc(-c3ccccc3)c(F)c2)C[C@@H]2CC[C@H]1N2C(=O)NCC1CC1 | 4.03% (inactive) | -12.8% | – | –
CCCCNC(=O)CN1C(=O)CN=C(c2ccccc2)c2ccccc21 | -1.07% (inactive) | 20.3% | – | –
